We go through 39 molecules from PubChem BioAssay AID1508625 (Wald Lab, School of Medicine, Case Western Reserve …, 2021).

The structures appear in SMILES notation.

A short description of this test: enhancers of NK cell killing of ovarian tumor cells, primary screen, imaging, OVCAR3, primary NK cells, calcein-AM imaging (AID 1508625).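 Also: compound given to NK cells 16 h before adding targets at 1.5 to 1 ratio.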 The conditions noted are these: OVCAR3 lysis by primary NK cells, at 5 µM; z-score: measured here: robust Z-score, single-point normalisation.
Take `O=C(c1oc(=O)c2ccccc2c1-c1ccccc1)N(CCc1ccccc1)Cc1ccccc1`: the z-score is -1.24 and the corrected activity, negative = more killing is -5.06%.

For `CNC(=O)C(C)Oc1cccc(Cl)c1` (stereo not drawn), the z-score was -1.46 and the corrected activity, negative = more killing is -2.63%.

Take `COC(=O)c1c(NC(=O)c2cc3ccccc3c(=O)o2)sc2c1CCC(C)C2` (stereo not drawn): the z-score is -0.344 and the corrected activity, negative = more killing is -0.836%.

For `C=CCn1c(-c2ccc3[nH]c(C)c(C)c3c2)n[nH]c1=S`, the corrected activity, negative = more killing was -6.13% and the z-score is -2.23.

For `CCOc1ccc(NS(=O)(=O)c2ccc3[nH]cc(C(=O)NCC4CCCO4)c(=O)c3c2)cc1` (stereo not drawn), the corrected activity, negative = more killing is -2.15% and the z-score is -0.527.

For the molecule `COc1ccc(-n2c(=S)[nH]c3cc(C(=O)N4CCOCC4)ccc3c2=O)cc1`, the corrected activity, negative = more killing was -10.1% and the z-score is -3.21.

Take `COc1ccc(N2C(=O)c3ccc(C)cc3C2=O)cc1OC`: the corrected activity, negative = more killing was -6.75% and the z-score was -2.54.

Regarding `Cc1cccn2c(=O)c3cc(C(=O)N(CC(C)C)CC(C)C)sc3nc12`, the corrected activity, negative = more killing is -8.5% and the z-score was -2.41.

`CC(=O)c1ccc(NC(=O)c2ccc(N)cc2)cc1`: the corrected activity, negative = more killing was -8.59% and the z-score is -1.81.

With `COc1ccc(-n2c(=S)[nH]c3cc(C(=O)NCc4ccc(Cl)cc4)ccc3c2=O)cc1`, the z-score is -0.763 and the corrected activity, negative = more killing is -2.4%.

In the case of `FC(F)(F)c1cc(-c2cccs2)nc2nc(=S)[nH]n12`, the z-score was -0.791 and the corrected activity, negative = more killing was -2.93%.

As for `N#CCCCSc1nnnn1-c1ccccc1`, the corrected activity, negative = more killing was -7.28% and the z-score is -2.25.

`CCOc1ccc(-c2n[nH]c(C(=O)NN=Cc3cccnc3)c2C)cc1`: the z-score is -1.36 and the corrected activity, negative = more killing is -3.11%.

For `CCC(C)NC(=O)c1ccc2c(=O)n(CCN(CC)CC)c(=S)[nH]c2c1` (stereo not drawn), the z-score was -1.09 and the corrected activity, negative = more killing is -4.1%.

`CC1=C(C(=O)OCCc2ccccc2)C(c2coc3ccc(C)cc3c2=O)C2=C(CC(c3cccs3)CC2=O)N1` (stereo not drawn): the z-score is 0.141 and the corrected activity, negative = more killing was 0.37%.

Consider `COc1ccc2cc3cc(C(=O)N(C)c4cc(C)ccc4C)oc3nc2c1`, for which the corrected activity, negative = more killing is -6.86% and the z-score is -1.68.

On to `CCOC(=O)C1=C(N)OC2=C(C(=O)CC(C)(C)C2)C1c1ccc(O)cc1` (stereo not drawn), for which the z-score is -1.28 and the corrected activity, negative = more killing was -4.12%.

For `COc1c(Cl)cccc1NC(=O)c1cccc2ccccc12`, the corrected activity, negative = more killing is -3.52% and the z-score was -1.31.

Turning to `COC(=O)c1ccc(COC(=O)c2cc(=O)[nH]c3ccccc23)cc1`, the z-score is -0.835 and the corrected activity, negative = more killing is -1.5%.

On to `CCOc1cc(C(=S)N2CCCCC2)ccc1OC(=O)c1ccc([N+](=O)[O-])cc1`, for which the corrected activity, negative = more killing was 0.525% and the z-score is 0.163.

Consider `COc1ccc(-n2c(=S)[nH]c3cc(C(=O)O)ccc3c2=O)c(OC)c1`, for which the corrected activity, negative = more killing was -4.6% and the z-score is -1.46.

Turning to `Cc1ccccc1NC(=O)OCc1ccccc1`, the corrected activity, negative = more killing is -1.84% and the z-score is -1.03.

As to `CCN(CC)C(=O)CSc1nnc(-c2ccccc2)o1`, the corrected activity, negative = more killing was -4.29% and the z-score is -1.86.

Turning to `Cc1ccc(OCCNC2CCCC2)c(C)c1`, the z-score is 0.0921 and the corrected activity, negative = more killing is 0.166%.

For the molecule `CCn1cnc2sc(C(=O)Nc3cccc([N+](=O)[O-])c3)c(C)c2c1=O`, the z-score was -0.931 and the corrected activity, negative = more killing was -2.56%.

In the case of `O=c1cc(O)c2c(n1-c1ccccc1)CCCC2`, the corrected activity, negative = more killing is -7.04% and the z-score is -2.18.

For `NC(=O)CN1CCOCCN(CC(N)=O)CCOCC1`, the z-score is -2.65 and the corrected activity, negative = more killing is -12.6%.

As to `COc1ccc([N+](=O)[O-])cc1N=Cc1ccc(N(C)C)cc1`, the z-score is -2.12 and the corrected activity, negative = more killing is -10%.

`CCCOc1ccc(C(=O)Nc2ccc3oc(-c4ccccc4)nc3c2)cc1`: the corrected activity, negative = more killing is -3.03% and the z-score was -1.07.

Regarding `Cc1cc(C)c(C=Nc2ccc(-c3ccccc3[N+](=O)[O-])cc2)c(C)c1`, the z-score is -1.91 and the corrected activity, negative = more killing is -4.49%.

In the case of `CCOc1ccc(-c2cc(C(=O)NN=Cc3cccnc3)[nH]n2)cc1`, the z-score is -2.15 and the corrected activity, negative = more killing is -4.91%.

Consider `Cc1c(C(=O)Nc2ccccc2O)cccc1[N+](=O)[O-]`, for which the z-score is -1.61 and the corrected activity, negative = more killing was -4.28%.

Turning to `COc1ccc(-c2ccc3c(N)c(C(=O)NCCc4ccc(Cl)cc4)sc3n2)cc1`, the corrected activity, negative = more killing is -1.65% and the z-score was -0.492.

Take `Cc1ccc(-n2ncc3c(=O)[nH]c(SCC(C)C)nc32)cc1C`: the corrected activity, negative = more killing was -9.35% and the z-score is -2.29.

For the molecule `COc1cc(C(=O)N2N=C(C3CC3)CC2(O)C(F)(F)F)cc(OC)c1OC` (stereo not drawn), the z-score was -1.41 and the corrected activity, negative = more killing is -3.44%.

`Cc1ccc(-n2cnc3cc(C(=O)NCC4CCCO4)ccc32)cc1Cl` (stereo not drawn): the z-score is -0.269 and the corrected activity, negative = more killing was -0.997%.

Consider `COc1ccccc1CNc1nc(-c2ccc(Br)cc2)nc2ccccc12`, for which the corrected activity, negative = more killing is -2.39% and the z-score is -1.28.

With `O=C(O)c1cc(Cl)ccc1NS(=O)(=O)c1ccc(Cl)cc1`, the z-score is -0.369 and the corrected activity, negative = more killing was -1.75%.

For the molecule `Cc1occc1C(=O)N1N=C(C2CC2)CC1(O)C(F)(F)F` (stereo not drawn), the z-score is -1.13 and the corrected activity, negative = more killing was -2.75%.
